Only some compounds are listed: those with a hit (about 10% of all), similar ones and a draw of the others.
MmCpn inh – Inhibitors of TCP-1 ring complex (TRiC) of Methanococcus maripaludis (MmCpn): qHTS; Chaperonin Mm-Cpn (Methanococcus maripaludis); purified Mm-Cpn ATPase, ADP Transcreener TR-FRET; Potency, µM (top dose mostly 76.9 µM), hits mostly inhibitors; 330,000 compounds, 0.031% hits; AID 504842, 2011; further: nearly all actives have a fitted effect of over 80% in size
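Purified archaeal chaperonin (25 nM final) was preincubated with compound for 10 min at 37°C, then ATP (10 uM final) was added for 30 min at 37°C in Tris pH 7.4/KCl/MgCl2/DTT buffer. ADP was quantified by HTRF Transcreener TR-FRET.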
VDR inhibitor – Inhibitors of the vitamin D receptor (VDR): qHTS | 400,000 compounds, 0.93% hits | Potency, µM, usual class: inhibitors | VDR-SRC2-3 peptide fluorescence polarization, 2 h
Target sequence (P11473 whole entry, looked up): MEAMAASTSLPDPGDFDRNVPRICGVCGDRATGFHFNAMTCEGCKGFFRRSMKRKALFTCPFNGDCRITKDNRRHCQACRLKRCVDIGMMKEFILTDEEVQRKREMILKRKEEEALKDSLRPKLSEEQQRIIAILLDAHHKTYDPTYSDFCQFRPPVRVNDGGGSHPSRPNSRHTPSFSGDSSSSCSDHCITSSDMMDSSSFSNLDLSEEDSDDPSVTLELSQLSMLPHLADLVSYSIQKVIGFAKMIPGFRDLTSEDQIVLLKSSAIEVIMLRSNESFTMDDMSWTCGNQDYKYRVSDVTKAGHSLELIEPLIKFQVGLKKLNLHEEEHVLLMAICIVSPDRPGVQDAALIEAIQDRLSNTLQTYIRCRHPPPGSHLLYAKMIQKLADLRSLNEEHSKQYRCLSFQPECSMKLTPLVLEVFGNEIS
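Fluorescence polarization assay of small-molecule disruption of VDR binding to coregulator peptide SRC2-3. Compounds and controls pin-transferred, then read after 2 h incubation at ambient room temperature.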
Sfp PPTase inh – qHTS Assay for Inhibitors of Bacillus subtilis Sfp phosphopantetheinyl transferase (PPTase). Biochemical Sfp PPTase activity, qHTS. 310,000 compounds, 3.5% hits. 4'-phosphopantetheinyl transferase ffp (Bacillus subtilis), Q9F4F7. Potency, µM, usual class: inhibitors;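 further: the enzyme is Sfp with the accession as filed and its product quenches rhodamine fluorescence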
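Reaction rates are the 30-min fluorescence difference (ex 525, em 598 nm) in wells containing 15 nM Sfp, 5 uM rhodamine-CoA and 12.5 uM BHQ-2-YbbR at pH 7.6 with 10 mM MgCl2.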
G9a inh – qHTS Assay for Inhibitors of Histone Lysine Methyltransferase G9a | Histone-lysine N-methyltransferase EHMT2 (Homo sapiens), Q96KQ7 | G9a H3K9 monomethylation, AlphaScreen, 2 h | Potency, µM (top dose mostly 102 µM), usual class: inhibitors | 350,000 compounds, 8.8% hits | AID 504332, 2011; further: nearly all actives have a fitted effect of over 75% in size
Target sequence (Q96KQ7 913-1193 limits assumed): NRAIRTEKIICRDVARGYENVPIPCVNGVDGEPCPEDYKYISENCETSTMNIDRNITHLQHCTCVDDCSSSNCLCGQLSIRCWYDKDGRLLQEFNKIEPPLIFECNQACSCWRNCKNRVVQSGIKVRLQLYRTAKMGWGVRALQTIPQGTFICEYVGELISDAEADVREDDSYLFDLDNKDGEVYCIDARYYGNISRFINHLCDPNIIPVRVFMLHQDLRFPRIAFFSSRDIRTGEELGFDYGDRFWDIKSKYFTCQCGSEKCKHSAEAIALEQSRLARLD
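G9a (20 nM) was preincubated 15 min with compound, then reacted 2 h at room temperature with 500 nM biotin-H3K9 peptide and 20 µM SAM. Monomethyl-H3K9 detected by AlphaScreen using anti-H3K9me1 antibody.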
CCT modulator – High-Throughput Screening for Modulators of Cytosolic Chaperonin Activity; purified chaperonin ATPase assay, HTRF ADP detection, 30 min; activity change, % (concentration not given with the values), hits read low; 360,000 compounds, 0.3% hits; in the data active means activity change below about -30%
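Nucleotide hydrolysis assay: TRiC at 20–40 nM final (set by batch activity) with 10 uM ATP, 30 min at 37 °C, in presence of 76 uM compound. Detection by competitive ADP HTRF, 30 min ambient.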
PLK1 PBD inh – qHTS for Inhibitors of PLK1-PDB (polo-like kinase 1 - polo-box domain): Primary Screen. 360,000 compounds, 2.8% hits. Potency, µM, hits mostly inhibitors. Serine/threonine-protein kinase PLK1 (Homo sapiens), P53350. Plk1 PBD binding of FITC phosphopeptide, fluorescence polarization; further: series mostly up to about 57 µM; nearly all actives have a fitted effect of over 65% in size
Numbers stand for hits; – = inactive; ? = inconclusive; · = not tested or not shown; ! = not confirmed by another sample; [ ] = remark or other dose. Unless noted, the call rests on the fitted dose curve; in most records, active means well fitted curve in the direction sought with a large enough effect; inconclusive means small, poorly fitted or top-dose-only effect, or another doubt; inactive means no such curve, though single readings can be large; an effect the other way counts as inactive or inconclusive.

SMILES | MmCpn inh | VDR inhibitor | Sfp PPTase inh | G9a inh | CCT modulator | PLK1 PBD inh
COc1ccc(-n2c(COc3cccc(C)c3)nnc2SCC(=O)NCc2ccco2)cc1 | – | – | – | –[12.7 µM] | – | –
O=C(CSc1nc(-c2ccccc2)nc2c1Cc1ccccc1O2)Nc1ccccc1 | – | · | – | – | · | ·
O=c1[nH]c(CN2CCc3ccccc32)nc2scc(-c3cccs3)c12 | – | – | – | 17.8µM | – | –
CCc1ccc(C2C(C(=O)Nc3ccccc3C)=C(C)Nc3nc(SCc4cccc(OC)c4)nn32)cc1 (stereo not drawn) | · | – | · | – | · | ·
CCOC(=O)c1ccccc1NC(=O)c1nn(C)c2c1COc1ccccc1-2 | · | – | · | – | · | ·
CCN(CC)C(=O)CSC1=Nc2ccccc2C2=NC(Cc3c[nH]c4ccccc34)C(=O)N12 (stereo not drawn) | – | – | 50µM | ? | – | –
O=[N+]([O-])/C(C(=C(Cl)Cl)N1CCOCC1)=C1\NCCO1 | – | – | – | · | – | –
Cc1c(Cl)cccc1-c1ccc(C(=O)N2CCN(c3ccc([N+](=O)[O-])cc3)CC2)o1 | – | – | – | ? | – | –
Cc1cc(C(=O)CSc2nnnn2-c2ccccc2)c(C)n1CCc1ccccc1 | – | – | – | – | – | –
CS(=O)(=O)c1ccc(Sc2nc3ccccc3s2)c([N+](=O)[O-])c1 | – | – | – | – | – | –
CCS(=O)(=O)c1ccc2oc(Nc3cc(Cl)ccc3OC)nc2c1 | – | – | – | 35µM | – | –
COc1ccc(C2c3c(oc4cc(C)cc(C)c4c3=O)C(=O)N2Cc2ccco2)cc1OC (stereo not drawn) | · | – | · | – | · | ·
Cc1cc(C)nc(NS(=O)(=O)c2ccc(NC(=O)Cc3ccccc3)cc2)n1 | – | – | – | – | – | ?
Cc1ccc2c(c1)c1c(c(=O)n(-c3ccccc3)c(=O)n1CC(=O)N1CCCC1)n2C | · | – | · | – | · | ·
O=C(/C=C/c1ccc(-c2ccccc2)o1)c1ccccc1 | – | – | 15.8µM | ? | – | –
CCOc1cc(/C=N/NS(=O)(=O)c2ccccc2)ccc1OS(=O)(=O)c1ccc(C)cc1 | – | – | – | 11µM | – | –
COc1cc2c(cc1OC)-c1cc(NC3CCCCCCC3)nc(=O)n1CC2 | – | – | – | 45µM | – | –
O=C(/C=C/c1ccco1)Nc1nc(-c2ccccn2)cs1 | – | ? | – | 22µM | – | –
O=C(Nc1nc2c(s1)CN(Cc1ccccc1)CC2)C1CCC1 | – | – | – | 45µM | – | –
COc1cccc(C(=O)N(Cc2ccc(N(C)C)cc2)Cc2ccco2)c1 | · | – | · | 12.6µM | · | ·
CCN(CC)S(=O)(=O)c1ccc(N2CCOCC2)c(NC(=O)CC(C)(C)C)c1 | – | – | ? | 79µM | – | –
Cc1nc(N=Nc2cc(S(=O)(=O)O)c3cc([N+](=O)[O-])cc(S(=O)(=O)O)c3c2)c(COP(=O)(O)O)c(C=O)c1O | · | 40µM! | 40µM! | 3.5µM | · | ·
Cc1ccc2sc(N(CCCN(C)C)C(=O)CCS(=O)(=O)c3ccccc3)nc2c1C | – | – | ? | 16µM | – | ?
COc1ccccc1N(CC(O)CN1CCOCC1)S(=O)(=O)c1ccccc1 (stereo not drawn) | – | – | – | 50µM | – | –
CCOc1ccc2nc(SC3CC(=O)N(c4ccccc4)C3=O)sc2c1 (stereo not drawn) | – | – | – | ? | – | –
SMILES | MmCpn inh | VDR inhibitor | Sfp PPTase inh | G9a inh | CCT modulator | PLK1 PBD inh
O=C(CNC(=O)/C=C/c1ccco1)N=Nc1c(O)[nH]c2ccccc12 | – | – | 20µM | 35µM | – | ?
Cc1ccsc1/C=N/n1c(-c2ccccn2)n[nH]c1=S | – | – | ? | 2.24µM | – | –
COc1ccc(CC(=O)NCCN2CCOCC2)cc1 | – | – | – | – | – | –
O=C(NCCSCc1ccccc1Cl)C1CCN(S(=O)(=O)Cc2ccccc2)CC1 | · | – | · | ? | · | ·
CNc1ccc2c3c(cccc13)C(=O)N(C)C2=O | – | – | – | – | – | 3µM
C/C(=N/O)c1ccccn1 | – | – | 40µM | – | – | –
Cc1ccc2nc(NC(=O)COC(=O)c3ccco3)sc2c1 | · | – | – | 2.82µM | – | –
N#Cc1nc(Cc2cccc3ccccc23)oc1NCCN1CCOCC1 | – | – | – | – | – | –
Cc1ccc2c(c1)nnn2C1CCN(S(=O)(=O)c2ccc(C(=O)N(C)C3CCCCC3)cc2)CC1 | – | – | – | 56µM | – | –
Cc1ccc(S(=O)(=O)NCC(=O)NCc2cc(=O)n(C)c(=O)n2C)cc1C | – | – | – | · | -79.5 | –
COc1ccc(-c2noc(CC(=O)Nc3ccc(Br)cc3C)n2)cc1 | · | – | · | – | · | ·
CCOc1ccc(NC(=O)CN(C)C(=O)c2ccc(OCc3ccccc3)c(OC)c2)cc1OCC | – | – | · | – | – | –
O=C(CSc1nc(-c2ccccc2)nc2ccc(F)cc12)Nc1ccc(C(=O)O)cc1 | – | – | – | 45µM | – | –
Cc1cc(C)nc(-n2nc(C)c3c2NC(=O)CC3c2ccccc2OC(C)C)n1 (stereo not drawn) | · | – | · | – | · | ·
COc1ccc(CCNC(=O)CSc2ccccn2)cc1OC | – | – | – | 11µM | – | –
C=CCNc1nc(N)c(C(=O)c2ccc3c(c2)OCO3)s1 | – | – | – | 50.1µM | – | –
Cc1c(-c2n[nH]c(=S)n2-c2ccc(Br)cc2)nnn1-c1ccc(Cl)cc1 | – | – | – | ? | – | –
CS(=O)(=O)c1ccc(C(=O)N2CC(=O)Nc3ccccc32)cc1 | – | – | – | 50µM | – | –
CCN(CC)c1ccc(CN(C(=O)c2cc(OC)c(OC)c(OC)c2)C2CCS(=O)(=O)C2)cc1 (stereo not drawn) | – | – | – | 35.5µM | – | –
CCN(CC)S(=O)(=O)c1ccc(N2CCOCC2)c(NC(=O)c2cc(C)cc(C)c2)c1 | – | – | – | – | – | –
COc1cc(C(=S)N(C)C)ccc1O | – | – | 39.8µM | 6.31µM | – | 9.47µM
COC(=O)c1cc(C#N)c(SCc2ccccc2)nc1C | – | – | – | – | – | –
CCc1nnc(N/N=C/c2ccc(N3CCC(C)CC3)c([N+](=O)[O-])c2)n1N | – | 18µM | 71µM | 50µM | – | –
Cc1ccc(OC(=O)CSc2nnc(-c3ccc4c(c3)OCO4)o2)c(C)c1 | · | – | · | – | · | ·
CC1(O)C(=O)C=C2C=C3CCCN3C=C2C1=O (stereo not drawn) | · | · | – | · | · | ·
Cc1ccc(S(=O)(=O)/C=C/C#N)cc1 | · | 11.2µM | 2.82µM | 1.58µM | · | ·

Bioassay records (PubChem BioAssay)
